From article PMC12864922, “TDP-43 directly inhibits mRNA accumulation in neurites through modulation of mRNA stability”
Whole data set: some 9,900 sequences, median “r (bound/input frequency ratio)” near 0.7, cut for the highest 2% near 6.5. What follows is part of a selection rich in the highest values, with near analogues and random picks from the rest.

B1: ENSMUSG00000028439.214|Fam219a|183:189;217:221 (ssRNA)
RNA: GGGAGUUCUACAGUCCGACGAUCGCUUCGAUAUCCGCAUGCUAUCUGGAACCUGGGUUCUGGUCCCAGCCUCGGCAUUCUCCCUGAGCUCCUAAGCAAUUCCCAGGCUUCUCUAGGGCUUCAGUUCUCACAACUGGAAAAUAAAGAGUAGCUGACAUCACCGACAGAGUCUUUUCAUACCAGAAGGAAUUUCUUCACAGGAGUUUCUGCAAAAGACUAUGACAUCACACACACUGUGGUCUCACGAGGUACCUGGAGGUCAUACUGCACGGACAUGGGAAGUACGUGAAGAUUUAUUUCGGGACUCUUGCGGUCGCACUAGUGUGGAAUUCUCGGGUGUCAAGG
B2: ENSMUSG00000004113.200|Cacna1b|94:98 (ssRNA)
RNA: GGGAGUUCUACAGUCCGACGAUCGCUUCGAUAUCCGCAUGCUACCUGAUCUCUGGCUCUGAGCAUCGUGGAUGAGGUACGGCCUCAGGAAGCAUCGGGUGGAUUGGGUGGGAGCUGCUCAGAGCAGCACGGGGGCUACACACUUAGGGACAUUGACAGUGUCCAUCAGCAUGUCAGAGAAGCAGCUGUAGUGCCCGUGUUUCUCCCUGAGUCAUGGGUUCUGAAGAAGCCAGAGCGGCACAAUGCGUGCUUGCAUGAGGCACUUUCAGCCUUUUUAAAUCUGACUCUCAGGGAUGGGAUGCCUCUCUUGCGGUCGCACUAGUGUGGAAUUCUCGGGUGUCAAGG
B3: ENSMUSG00000090935.682|Synj2bp (ssRNA)
RNA: GGGAGUUCUACAGUCCGACGAUCGCUUCGAUAUCCGCAUGCUAACUGUCAGGAGCUCUCUCUCUCUGCUUAGAAUCAUCCAGACAGCGGGCUGGUCAGCCCACAUUAAAUAAGAACAUGUGGGACUAGAAUUCAGUCAACAAUGACAUGUUUCAUCAGGUGGUUAAAAUGUACAGAUUCUGUUGGAAAUGUUCCAUGGUAUUUCAAUAGCCAGAAUGAAGAACUGGGCUAAGUCCAGAGCUCUGCUCUCUGAGCAUCUGCCCCAGAUACAGAGGCAGAGUAUGAAGUGGAACAUUGUUUUAUUCUCUUGCGGUCGCACUAGUGUGGAAUUCUCGGGUGUCAAGG
B4: ENSMUSG00000029028.246|Lrrc47|180:184 (ssRNA)
RNA: GGGAGUUCUACAGUCCGACGAUCGCUUCGAUAUCCGCAUGCUAUCCUCGUGGCAGACCCUGGACAACGCUGGUAGCUGUUCUCCAUGAGACACGGCUGCUCACAGGUCCCUUUGAGUGGCUGUGGCAAGUACUCACCUACUAAGUGUUUAGGGUGGAGCUAUCCUGUGCUCACCCUGUCUCCCCCCAGUUCCUGCUGUUCCCUCCAGCCCAGCCCAGCCCAGCACACAGAUUCAUUGAGAUUUUUGAAACUGUUUUUACAGAUUCAAGCAGAACGCCUCUUUGUUCUAAUAAAAACCCUUGGUCUCUUGCGGUCGCACUAGUGUGGAAUUCUCGGGUGUCAAGG
B5: ENSMUSG00000061578.401|Ksr2 (ssRNA)
RNA: GGGAGUUCUACAGUCCGACGAUCGCUUCGAUAUCCGCAUGCUAUUAAUGUACAGACAUCUGGAUCAAGGGAUUAAAAAAAAAAGAAUCAGUCUCUUCCCGGAGGAAGCAUCCGGGGGAAAUGUAUUCCUUCGCCCUGCAAGGAGCCAAUGGGAAGAGAGGGGACCAUAUAGUUAGAGACAUUCCCUACCCCCCGACCACUGACCCGUCCAGACCCUCGCUUCUUACAAUGCCUCUUCUUCUGCCAGACCAGCCACCUGCCCCACUAACACCAAAUGGCUUCUGUCCCUGCUUCACGUUGCAAACUCUUGCGGUCGCACUAGUGUGGAAUUCUCGGGUGUCAAGG
B6: ENSMUSG00000061578.1371|Ksr2 (ssRNA)
RNA: GGGAGUUCUACAGUCCGACGAUCGCUUCGAUAUCCGCAUGCUACUUACAUCUCUGACCCAGUGAUCUUUCUAGGGGUCUGUCACAUGUCCCAACAGGUGGACAGCUCUCCAAGUCACCAACCUGAGGAAAAUAUCCCUCCUUGUAAAAAGGCUUUCUCUUUGUAAAUGAUUCUGUUGCCUUUUUCUAAACACAAAGUAUAUAUACCUAUAAAUGCUAUAUAUAUUAUAUAUGUGUAUAUACAUAAAGACUACUUCUUGUACAGCCCUCCACGGACCUCAGGCCCACUGUUUUCUCCAUGUCUGCUCUUGCGGUCGCACUAGUGUGGAAUUCUCGGGUGUCAAGG
B7: ENSMUSG00000022095.129|Fam160b2|254:258 (ssRNA)
RNA: GGGAGUUCUACAGUCCGACGAUCGCUUCGAUAUCCGCAUGCUACAGCUGGUUCCUCUCUGGCGCCUUCUGAACCCGUCUCAGCAAGUCCGAAACACCUGGGCAGAGAGGUCAUUGACCAGGGAUGGGGGCCCUUGCCCUCUGAAUCCUGCCCAGUGCCCAGGGGUCCAGGUGGAAUGUGGUCCUGGGGACUAUAGGAACUCAAGGUACAGAUGGGACAGGGCACCCCAACUCCAAACCCCAGAAGCCUAGUGAGGCUAGGCCGAGACACAAGCAGAUAGCUCUGGCAUUGUUCUUCCAUACUCCUCUUGCGGUCGCACUAGUGUGGAAUUCUCGGGUGUCAAGG
B8: ENSMUSG00000042529.446|Kcnj12 (ssRNA)
RNA: GGGAGUUCUACAGUCCGACGAUCGCUUCGAUAUCCGCAUGCUAAGCCCAUCUGGUGCUGUGCACCUGGUCCUUGUCCAGCCGAGGGCCUGGGGGCAGAAGAACACACCAUAGGGAGGCCCUUGUAUGGGUGUCUGCCCUAUGUGAGGUCAUAGAAUGUUAAAUCUAUUUUAAACGGUGAAACUGGAGAAUUUUCAUGUUAUUUUCAAUAAUAGUGGUAUCUAAAGAUGUAGGCAACAAGACUAGACCACAUUAAAUGCAUUUUGAUCUCUUUGAAUGCUACUGUGUUGAGAUGUGCGUCUCACCUCUUGCGGUCGCACUAGUGUGGAAUUCUCGGGUGUCAAGG
B9: ENSMUSG00000022095.98|Fam160b2|79:83 (ssRNA)
RNA: GGGAGUUCUACAGUCCGACGAUCGCUUCGAUAUCCGCAUGCUAGGGGAAGCCCCCUCUUCCUGCUCUACCCUCCUGGAGGCUGUUGCAAAAUUCCCAACUGCCUCCUGGCAGAGGCCCAAACAUACCUCUGCGCCCAGGCGGGGGCAGCUGCUAACAAGAGCCCUGGCGCAGCUGCAGCCAGGGCAGGCGAGAGCCUUGGAGCUGGGUGCCAGGCUCCAGCUCCAGCUCCAGCUGGUUCCUCUCUGGCGCCUUCUGAACCCGUCUCAGCAAGUCCGAAACACCUGGGCAGAGAGGUCAUUGACCUCUUGCGGUCGCACUAGUGUGGAAUUCUCGGGUGUCAAGG
B10: ENSMUSG00000090935.122|Synj2bp|46:51;222:232 (ssRNA)
RNA: GGGAGUUCUACAGUCCGACGAUCGCUUCGAUAUCCGCAUGCUAUUCGUGAGAUACCGAAAGCAGCUUUGAAAUGCUUGCUGUCUUCCACACACACCAAUGAACUCUCUCUCUCACUCACCAUCUCUGACAUCCUCCCAUAUUCUUUCUCCUCCACAUAGCCAAUACAAGAUUUAAAGUGACUGCUUAUCACCCAAAACCCUGCUAUUCAAAAUCUCCUAUUCUAAUGGAAGAGUACAGGGGUUAUUUGAAGAAAAGCUGUGGUGCACACACACACGGGGAAGCCUUGCUUAGAAUGAAUGAGACUCUUGCGGUCGCACUAGUGUGGAAUUCUCGGGUGUCAAGG
B11: ENSMUSG00000058297.93|Spock2 (ssRNA)
RNA: GGGAGUUCUACAGUCCGACGAUCGCUUCGAUAUCCGCAUGCUAAGGGAGGGCAGGCAGCUGAAAGCUGAGCGUCCUCCCCAAAUUGGGCUGAUUUGAUAUGAAAGCCCCACCACGGUCUUGUGGUGAUGAGGCAGGACCUGUACACACAGCAAGGCUUACUAUCCGUCUCCUGACAUCCGAAGAGCUCGUCGCAGGUGUGUCUAAUGGCCCUUGGGCUGCACGUGGUUAAGCAUAGCUGUCUCUGUGGCCCAACACAAAGAGGUAAACUUACUUAAAACACAGGGGUUUUGUUGCUGUUUGUUCUCUUGCGGUCGCACUAGUGUGGAAUUCUCGGGUGUCAAGG
B12: ENSMUSG00000004113.177|Cacna1b|55:59;63:67;78:82;232:236 (ssRNA)
RNA: GGGAGUUCUACAGUCCGACGAUCGCUUCGAUAUCCGCAUGCUAGUAACUUUAAAAAAAAAGUCAACAUGUAGGAAGGUCUCCAUUUUGCAUUGUUUCACACACUUCAUACCAAUGUUCCUCAUACUUUCUACCCUGCCUGGGAUGUCCCCAAUGACCCUGGCUCCUCUGCUCAACCAAGUGCCUGAUCUCUGGCUCUGAGCAUCGUGGAUGAGGUACGGCCUCAGGAAGCAUCGGGUGGAUUGGGUGGGAGCUGCUCAGAGCAGCACGGGGGCUACACACUUAGGGACAUUGACAGUGUCCAUCUCUUGCGGUCGCACUAGUGUGGAAUUCUCGGGUGUCAAGG
B13: ENSMUSG00000042529.443|Kcnj12 (ssRNA)
RNA: GGGAGUUCUACAGUCCGACGAUCGCUUCGAUAUCCGCAUGCUAGAUGAAGCAGCUGCCCUGAGCCCAUCUGGUGCUGUGCACCUGGUCCUUGUCCAGCCGAGGGCCUGGGGGCAGAAGAACACACCAUAGGGAGGCCCUUGUAUGGGUGUCUGCCCUAUGUGAGGUCAUAGAAUGUUAAAUCUAUUUUAAACGGUGAAACUGGAGAAUUUUCAUGUUAUUUUCAAUAAUAGUGGUAUCUAAAGAUGUAGGCAACAAGACUAGACCACAUUAAAUGCAUUUUGAUCUCUUUGAAUGCUACUGUGCUCUUGCGGUCGCACUAGUGUGGAAUUCUCGGGUGUCAAGG

Target: TDP-43 (Homo sapiens, UniProt Q13148 1-414)
Sequence (Q13148 whole entry): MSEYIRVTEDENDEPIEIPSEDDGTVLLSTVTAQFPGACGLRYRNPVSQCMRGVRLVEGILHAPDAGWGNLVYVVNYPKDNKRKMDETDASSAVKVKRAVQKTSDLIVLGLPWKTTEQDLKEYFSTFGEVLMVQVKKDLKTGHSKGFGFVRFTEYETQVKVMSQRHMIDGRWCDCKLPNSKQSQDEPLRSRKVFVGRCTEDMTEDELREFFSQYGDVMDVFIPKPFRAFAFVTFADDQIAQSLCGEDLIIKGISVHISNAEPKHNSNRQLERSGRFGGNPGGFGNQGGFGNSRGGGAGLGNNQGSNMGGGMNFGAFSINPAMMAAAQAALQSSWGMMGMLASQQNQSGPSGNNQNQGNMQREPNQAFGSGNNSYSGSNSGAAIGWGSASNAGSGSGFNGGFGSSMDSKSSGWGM
Assay: RNA Bind-n-Seq with designed 260-mer pool; 25 mM Tris-HCl, 150 mM KCl, 3 mM MgCl2, BSA (printed 500 mg/mL), 20 units/mL SUPERase IN; pH not stated; 500 nM RNA pool, 1 h, 4 C; TDP-43 5, 50, 500 nM; high values mean tight binding
Settings: protein: recombinant; tags: SBP (GST cleaved off with PreScission; pGEX-GST-SBP)
Method in brief: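 The incubation lasted 1 h at 4 °C and used 500 nM of an in vitro-transcribed 260-nt 3′ UTR oligo pool with recombinant SBP-tagged TDP-43 at 5, 50 or 500 nM immobilized on streptavidin beads. It took place in 25 mM Tris-HCl, 150 mM KCl, 3 mM MgCl2, BSA and SUPERase IN. Bound RNA was washed, eluted with biotin, converted to cDNA, PCR-amplified and sequenced to give R, each oligo's normalized abundance in the bound sample divided by that in input. Two independent protein batches provided the duplicates.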

Binder | binding signal
B1 | 0.393 R (bound/input frequency ratio)
B2 | 0.929 R (bound/input frequency ratio)
B3 | 0.473 R (bound/input frequency ratio)
B4 | 0.573 R (bound/input frequency ratio)
B5 | 0.446 R (bound/input frequency ratio)
B6 | 0.0492 R (bound/input frequency ratio)
B7 | 0.357 R (bound/input frequency ratio)
B8 | 1.1 R (bound/input frequency ratio)
B9 | 0.706 R (bound/input frequency ratio)
B10 | 2.71 R (bound/input frequency ratio)
B11 | 0.528 R (bound/input frequency ratio)
B12 | 0.533 R (bound/input frequency ratio)
B13 | 1.32 R (bound/input frequency ratio)
